# Screens: PubChem BioAssay, National Center for Advancing Translational Sciences (NCATS)
# TDP1 cell CPT: DT40-hTDP1 cell growth loss with CPT; chicken DT40 Tdp1-/-;hTDP1 cells + 20 nM CPT, ATP luminescence, 48 h; Potency, µM (highest dose often 46.2 µM), for the others: at the top dose activity change, negative = growth inhibition, usual class: inhibitors; hit rate 12% among 420,000; AID 686979; further: potency means the concentration at half of the fitted maximal effect; nearly all actives have a fitted effect of over 55% in size
#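 Cell growth measured by CellTiter-Glo luminescence after a minimum 48 h, 37 C compound exposure with 20 nM CPT in Tdp1-knockout DT40 cells stably expressing hTDP1, seeded 400/well; qHTS titration format.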
# DT40 TDP1 no CPT: qHTS for Inhibitors of human tyrosyl-DNA phosphodiesterase 1 (TDP1): qHTS in cells in absence of CPT. DT40 Tdp1-/- hTDP1 cells, no CPT, ATP luminescence, 48 h. Potency, µM (highest dose often 46.2 µM), for the others: top-dose activity change, negative = growth inhibition, hits mostly inhibitors. hit rate 15% among 420,000. AID 686978, 2013; further: potency means the concentration at half of the fitted maximal effect; nearly all actives have a fitted effect of over 55% in size
#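 DT40 Tdp1-/-;hTDP1 cells, no CPT (DMSO vehicle only), 400 cells/well; compounds pin-transferred; ≥48 hr, 37 °C; CellTiter-Glo 30 min RT dark, luminescence read.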
# HT1080-NT tox: kills 2HG-producing HT-1080-NT fibrosarcoma cells; HT-1080-NT fibrosarcoma viability, CellTiter-Glo ATP luminescence, 48 h; Potency, µM (titrated, usually from 46.1 µM), inactives show top-dose activity, negative = less viability, usual class: cytotoxic; hit rate 1.6% among 360,000;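 further: NT is the 2HG producing partner of a matched IDH1 knockdown line; potency means the concentration at half of the fitted maximal effect; 0% = DMSO-treated cells and -100% = media-only wells without cells; nearly all actives have a fitted effect of over 55% in size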
#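 750 cells/well, RPMI + 5% FBS; 2 h settle, compound pin-transfer, 48 h at 37 degrees C. CellTiter-Glo 10 min RT, luminescence. Normalized to DMSO and media-only wells.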
# HT1080 IDH1KD tx: toxicity to HT-1080 IDH1 knockdown cells (counter line). HT-1080 IDH1 knockdown viability, ATP luminescence, 48 h. Potency, µM (top dose mostly 46.1 µM), without a hit: at the highest dose activity, negative = toxicity, most hits filed as cytotoxic. hit rate 2% among 360,000. AID 686971;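 further: potency means the concentration at half of the fitted maximal effect; 0% = DMSO wells and -100% = cell-free medium wells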
#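 % activity derives from luminescence (CellTiter-Glo), normalised to DMSO and no-cell wells. HT-1080-IDH1KD cells, 750/well, had 48 h compound exposure at 37 °C.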
# IL1B secr inh: inhibitors of inflammasome signaling (IL-1 beta secretion); THP-1 LPS/ATP IL-1B secretion, AlphaLISA, 16 h; stronger effect = lower value; activity change, % at 57.5 µM; AID 743279; hit rate 4.7% among 360,000; in the data active means activity change below about -50%; inconclusive means mostly about -30% to -49%
#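 Secreted IL-1B measured by AlphaLISA bead assay after 16 h compound exposure of THP-1 cells; compounds (final up to 57.5 uM) added 1 h before LPS (250 ng/mL) and ATP (1.25 mM) stimulation; lower signal means less secretion.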
# ELG1 DNA repair: inhibitors of ELG1-dependent DNA repair in HEK293T cells. HEK293T ELG1-luciferase reporter, luminescence, 16 h; DNA damage induced by 5-fluorouridine. Potency, µM (doses to about 46.1 µM), for inactives: at the highest dose activity change, negative = inhibition, usual class: inhibitors. hit rate 2.3% among 330,000. AID 504467; further: potency means the concentration at half of the fitted maximal effect; nearly all actives have a fitted effect of over 55% in size
#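 In this reporter screen, reduction of luminescence relative to DMSO vehicle indicated activity. Compounds and 5-fluorouridine were added together to 2,000 cells per well, incubated for 16 hr at 37 °C, then developed with ONE-Glo.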
# Numbers without * were called inactive; ? = inconclusive; · = no result shown; [ ] = another dose, or the depositor's remark. Hits are enriched below; roughly 19% of the tested compounds scored in any of these assays. Unless noted, the call rests on the fitted dose curve; in most records, active means well fitted curve in the direction sought with a large enough effect; inconclusive means small, poorly fitted or top-dose-only effect, or another doubt; inactive means no such curve, though single readings can be large; an effect the other way counts as inactive or inconclusive. Unless noted, on the % scale 0 is the no-effect control and ±100 the full control effect.
SMILES,TDP1 cell CPT,DT40 TDP1 no CPT,HT1080-NT tox,HT1080 IDH1KD tx,IL1B secr inh,ELG1 DNA repair
O=C1[C@H]2[C@@H](c3ccccc3)N[C@]3(CCCN(CC4CCCCC4)C3=O)[C@H]2C(=O)N1Cc1ccccc1,?,?,3%,-3%,-19,·
COCCn1c(C)cc(O)c(C(c2ccc(Cl)cc2)N2CCN(c3ccccc3)CC2)c1=O (centres undefined),-12%,-12%,·,·,·,·
CC(=O)OCC1OC(n2ccc(=O)[nH]c2=O)C(O)C1O (centres undefined),2%,-21%,12%,16%,34,-21%
CC(=O)N1c2ccccc2C(=O)C1N1CCN(c2ccc(F)cc2)CC1 (centres undefined),?,15µM*,·,·,·,·
CC(C)C[C@@H](COCc1ccc(C(F)(F)F)cc1)N1CCN(C(=O)c2ccc(C(F)(F)F)cc2)CCC1=O,?,?,?,?,-76*,·
COc1ccc(NC(=O)C2=Cc3ccccc3OC2)cc1,-12%,?,-13%,26%,-51*,?
CCc1nc(N2CCN(C(C)=O)CC2)c(C#N)c2c1COC(C)(C)C2,-13%,-27%,15%,2%,-28,2%
Cc1nn(CC(=O)NCC(C)c2ccccc2)c(=O)c2cccn12 (centres undefined),4%,4%,8%,11%,9,17%
O=C(CCl)Nc1cccc2ncccc12,8.2µM*,9.2µM*,?,?,-99*,26µM*
COc1ccccc1N(CC(=O)NCc1ccc2c(c1)OCO2)C(=O)CCC(=O)Nc1nccs1,6%,-18%,-16%,-8%,-26,-9%
CCn1cc(C(=O)N2CCc3ccccc32)c(=O)c2cc(S(=O)(=O)N3CCCC3)ccc21,-21%,-12%,-1%,3%,1,1%
O=C(CN1C(=O)c2ccc([N+](=O)[O-])cc2C1=O)Nc1cc(S(=O)(=O)N2CCOCC2)ccc1Cl,-10%,2%,-4%,1%,14,16%
CCOC(=O)c1ccc(NC(=O)c2cc(C)nc3ccccc23)cc1,18%,4%,11%,20%,-5,10%
O=C(CSc1cccc2cccnc12)N/N=C/c1cccc(O)c1,?,16µM*,19%,1%,-23,-20%
Cc1ccsc1C(=O)Nc1cc(Cl)ccc1-n1cncn1,?,-21%,0%,1%,-1,·
CCNc1ncc2nc(CCc3ccccc3)c(=O)n(C[C@H]3CCCO3)c2n1,-25%,0%,·,·,·,·
CC(C(=O)NC1CCCC1)N(C(=O)Cn1nnc(-c2ccc(F)cc2)n1)c1ccccc1F (centres undefined),23µM*,23µM*,-12%,-7%,-66*,16µM*
CN(Cc1ccc2c(c1)CN(C(=O)c1cccc(N(C)C)c1)CCO2)Cc1cc(C2CC2)n[nH]1,1%[9.04 µM],23µM*,·,·,·,·
Cc1ccc(NC(=S)Nc2cccc3cnccc23)cc1,?,16µM*,5%,-1%,10,?
COc1ccc(N2CCN(C(=O)c3ccc(S(=O)(=O)NCc4ccco4)cc3)CC2)cc1,-30%,-21%,-11%,-6%,4,-2%
O=C(CSc1nc2ccc(Cl)cc2[nH]1)NCCc1ccccc1,?,21µM*,-8%,-7%,-15,-26%
CCOC(=O)c1ccc(N=Cc2cnc(N)nc2N)cc1,?,-20%,-14%,-4%,9,·
CCCCCCCCCCCCCCCC(=O)OC(CC(=O)O)C[N+](C)(C)C (centres undefined),5.8µM*,?,9.2µM*,?,0,?
N#Cc1ccsc1NC(=O)c1cnccn1,-7%,-2%,3%,-3%,18,14%
Cc1cccc2cc(C#N)c(NCCNS(=O)(=O)c3ccccc3)nc12,1%,0%,2%,-4%,30,2%
SMILES,TDP1 cell CPT,DT40 TDP1 no CPT,HT1080-NT tox,HT1080 IDH1KD tx,IL1B secr inh,ELG1 DNA repair
O=C(c1ccc2c(c1)OCCO2)N(Cc1cccnc1)c1nc2c(F)cccc2s1,21µM*,?,·,·,·,·
COc1ccc(-c2nnc(SCC(=O)NC3CCCC3)n2C)cc1,4%,-13%,6%,11%,0,0%
NS(=O)(=O)c1ccc(CCNC(=O)COC(=O)c2ccc([N+](=O)[O-])o2)cc1,7%,-21%,-20%,3%,15,6%
O=C(/C=C/c1ccc(F)cc1)NC(=S)NC1CCCCC1,-20%,?,0%,1%,-2,7%
Cc1cc(C(=O)N(Cc2cc3cc4c(cc3nc2N2CCOCC2)CCC4)CC2CCCO2)c(=O)[nH]c1C (centres undefined),5%,-5%,·,·,·,·
CCCn1c(=O)c(C(=O)N/N=C/c2ccc(F)cc2)c(O)c2ccccc21,9.2µM*,5.2µM*,15%,-2%,4,2%
c1ccc(-c2csc3ncnc(N4CCc5ccccc5C4)c23)cc1,?,16µM*,-10%,-6%,0,?
COc1ccc(C(C)NC(=O)c2ccccc2Cl)cc1OC (centres undefined),-13%,-23%,-4%,6%,-6,-8%
O=C1CCN(Cc2ccccc2)CCN1[C@H](COc1ccccc1)Cc1ccccc1,21µM*,21µM*,?,-18%,?,-7%
Cc1ccc(NC(=O)c2c(F)cccc2Cl)cc1NS(C)(=O)=O,5%,-7%,18%,15%,-3,2%
O=C(Nc1ccc(F)c(Cl)c1)c1ccccc1NC(=O)C1CCCCC1C(=O)O (centres undefined),?,?,-5%,-9%,-15,·
CC(C)(C)CC(C)(C)NC(=O)Nc1cccc([N+](=O)[O-])c1,?,16µM*,?,?,-21,0%
COc1ccc(S(=O)(=O)N2CCN(C/C=C/c3ccccc3)CC2)cc1F,2%,?,-8%,-3%,-65*,?
CCc1nc(SCC(=O)c2cccs2)c2oc3ccccc3c2n1,?,18µM*,0%,-13%,10,?
C/C(=N\NC(=O)c1c(Cl)c(C)nn1C)c1ccc(NC(=O)c2ccncc2)cc1,?,18µM*,0%,-2%,29,?
CCN(CC)c1ccc(NC(=O)CN2C(=O)CC(C)(C)S(=O)(=O)c3ccccc32)c(C)c1,15µM*,16µM*,-28%,-1%,0,0%
Cc1ccc(O)c(N=Nc2nccs2)c1,1.2µM*,0.92µM*,?,?,216,?
CC(C)Oc1ccc(C(=O)N(Cc2ccc(N(C)C)cc2)C2CCS(=O)(=O)C2)cc1 (centres undefined),-4%,-26%,·,·,·,·
